From PubChem
This excerpt belongs to a sample that is enriched for hits.
MRP resist rev: compounds reversing MRP-mediated drug resistance. H69AR cells + 2 uM doxorubicin, CellTiter-Glo, 72 h. differential viability (reversal), % at 10 µM. 85,000 tested, 0.04% active;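 active = viability drop by adding the cancer drug above about 55%, with treated viability meeting a 40% cutoff, limit read from the data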;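 note: viability without doxorubicin minus viability with 2 µM doxorubicin for each compound; larger differential means the compound sensitizes cells more to doxorubicin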
MRP-1 activ: MRP-1 activation. AID 799. viability increase, % at 10 µM. 140,000 tested, 0.61% active. H69AR cells + doxorubicin, viability rescue, CellTiter-Glo;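 active = viability gain under doxorubicin at or above a set limit, the compound median plus 3 SD, cut at about 4.7% in these data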;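 note: MRP-1 overexpressing cells given doxorubicin 25 µM after compound pretreatment; 18-22 h compound pretreatment then 72 h with doxorubicin before readout; 0% = doxorubicin-only wells and 100% = vehicle-treated cells without doxorubicin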
Numbers without * were called inactive; . = no result given.

SMILES	MRP resist rev	MRP-1 activ
O=C1[C@@H]2[C@H](Cc3ccc(O)cc3)N[C@]3(C(=O)Nc4ccccc43)[C@@H]2C(=O)N1c1ccc(F)cc1	10.8	5.7*
N#CC1=C(N)c2ccccc2CC12CCCCC2	-5.2	-4.4
Cc1ccc(C2=NN(CC(=O)NCc3ccccn3)C(=O)CC2)cc1	.	-1.1
CCn1c2ccccc2c2cc(NC(=O)c3cccc(OC)c3)ccc21	.	-1.0
Cc1ccc(NC(=O)c2cc(S(=O)(=O)N3CCOCC3)c(Br)s2)cc1	.	-1.7
O=c1cc(CNc2ccc(Br)cc2)nc2sccn12	.	8.7*
Cc1ccc(C2=NN3C(C(=O)c4ccccc4)Oc4ccccc4C3C2)cc1 (stereo not drawn)	.	-1.1
CC(C)/C=N/Nc1nc(-c2ccc(Br)cc2)cs1	.	-1.8
CCNc1oc(-c2cccc3ccccc23)nc1C#N	7.0	7.3*
Clc1ccc(SCCCCN2CCNCC2)cc1	.	-3.5
O=C(OCC(=O)C12CC3CC(CC(C3)C1)C2)c1cccnc1Cl	.	-0.4
c1ccc(Oc2cc(-n3cccn3)ncn2)cc1	12.2	0.7
CCOc1ccccc1N(C(=O)c1snc(C(N)=O)c1N)C(C(=O)NCCC(C)C)c1ccco1 (stereo not drawn)	-9.7	5.3*
COc1ccc(CNC(=O)COC(=O)CCCOc2ccc(Cl)cc2Cl)cc1	.	4.9*
CCOC(=O)Cc1csc(NC(=S)NC(=O)C(C)(C)C)n1	.	12.9*
C/C(=N\NC(=O)c1ccc(Cn2cc([N+](=O)[O-])cn2)o1)c1cccc(NC(=O)c2cccnc2)c1	.	20.1*
CCOc1ccc(C(=O)NCC(=O)OCc2ccc(F)cc2Cl)cc1	.	2.5
Cc1cc(C)n(CCc2nc(-c3cccs3)cs2)n1	17.1	2.1
Cc1nc(N2CCN(Cc3ccccc3)CC2)nc2c1C(=O)CC(c1ccco1)C2 (stereo not drawn)	8.0	5.6*
Cc1ccc(CC2SC(=Nc3ccccc3)N(c3ccccc3)C2=O)cc1 (stereo not drawn)	.	5.7*
CC(=O)c1cccc(NC(=O)Cc2coc3cc4c(cc23)CCC4)c1	.	-3.4
Cc1onc(-c2c(F)cccc2Cl)c1C(=O)Nc1sc2c(c1C(N)=O)CCC2	-52.7	-1.0
CC(=O)Nc1ccc(S(=O)(=O)NCC(=O)OCc2ccccc2)cc1	.	-2.6
Nc1nc(NCc2ccco2)nc(N2CCCCC2)c1[N+](=O)[O-]	.	-1.9
O=[N+]([O-])c1cc(-c2nnc(Nc3ccccc3)c3ccccc23)ccc1N1CCOCC1	.	0.6
SMILES	MRP resist rev	MRP-1 activ
Cn1ccnc1-c1nc2ccccc2[nH]c1=O	81.9*	-1.7
COc1ccc(-c2csc(N3C(=O)CNC3=S)n2)cc1	.	3.4
CC(=O)OCC(=O)[C@@]1(O)[C@H](C)C[C@H]2[C@@H]3CCC4=CC(=O)C=C[C@]4(C)[C@@]3(F)[C@@H](O)C[C@@]21C	-12.1	10.2*
O=C(COc1cccc2ccccc12)N1c2ccccc2CCc2ccccc21	.	-2.7
O=C1CCN(Cc2nnnn2CC2CCCO2)c2ccccc2N1 (stereo not drawn)	4.1	-0.2
Cc1nc2cc(-c3ccsc3-n3c(C)ccc3C)[nH]n2c(=O)c1Cl	-10.0	6.0*
COc1ccc(NC(=O)c2oc3ccccc3c2NC(=O)C(C)(C)C)cc1	.	5.5*
COc1cc(C(=O)OCCNC(=O)c2ccncc2)cc(OC)c1OC	.	-1.8
COCc1cc(=O)n2[nH]c(-c3ccsc3-n3c(C)ccc3C)cc2n1	10.6	-1.9
CCOC(=O)C(C(=O)Nc1nc2ccccc2s1)C1CCCCC1 (stereo not drawn)	-13.2	7.1*
COCCNc1nc2c(c(=O)n(Cc3ccc(OC)cc3)c(=O)n2C)n1C	7.6	-0.7
Cc1nnc(NC(=O)CSc2cn(CCNC(=O)c3ccccc3)c3ccccc23)s1	6.5	-1.9
N#C/C(=N\Nc1ccc(F)cc1)C(=N)N1CCCCC1	12.5	1.8
CC1=C(C(=O)Nc2ccccc2C)C(c2ccc(C)o2)N2C(=O)CSC2=N1 (stereo not drawn)	3.4	7.3*
CCn1c(C)c(C)c2cc(C(=O)Nc3cccc(Cl)c3)ccc21	.	6.5*
COc1ccc(C(=O)NC(=S)Nc2cccc(Cl)c2N2CCOCC2)cc1[N+](=O)[O-]	.	-3.8
CCc1ccccc1NC(=O)COc1cccc2ccc(C)nc12	.	-1.1
O=C(/C=C/c1ccccc1)/C=C/c1ccccc1	.	-4.8
NC1=NC(=O)/C(=C/c2cn(CCC(=O)O)nc2-c2ccc(F)cc2)S1	.	1.2
Cn1nc(-c2ccccc2)c(C(=O)Nc2ccc(C(F)(F)F)cc2)c1Cl	.	-2.9
O=C1CNC(=S)N1c1nc(-c2ccccc2)cs1	.	4.8*
CCC(C)c1ccc(NC(=O)COc2c(F)c(F)c(C(F)(F)F)c(F)c2F)cc1 (stereo not drawn)	.	-3.2
CCn1nc(C)c(C2C(C#N)=C(N)OC3=C2C(=O)CC(C)(C)C3)c1C (stereo not drawn)	.	-1.4
O=C1c2cccc3cccc(c23)C(=O)N1CCN1CCN(CC(O)COc2ccccc2)CC1 (stereo not drawn)	.	5.0*
CC(=O)N/C(=C/c1ccc2c(c1)OCO2)C(=O)NCC(=O)O	.	-0.5
SMILES	MRP resist rev	MRP-1 activ
O=C(COc1ccc2c(c1)CCC2)N1CCc2ccccc21	2.5	0.2
Cc1cccc(OCCNC(=O)c2ccc(Oc3ccc(C(F)(F)F)cc3[N+](=O)[O-])cc2)c1	.	8.2*
CCc1nnc(NC(=O)c2ccc(-c3ccc(Cl)cc3)o2)s1	8.1	7.2*
COC(=O)CN1C(=S)N(c2ccc(Cl)cc2)C(=O)C1CC(=O)Nc1ccc(F)cc1 (stereo not drawn)	.	-1.5
COc1ccc(NC(=O)c2oc3ccccc3c2NC(=O)C2CC2)cc1	.	1.4
COc1ccc(NC2=Nc3ccccc3N3C2=Nc2c(c(C)nn2-c2ccc(C)cc2)C3c2cccnc2)cc1 (stereo not drawn)	3.4	8.8*
CC(C)c1ccc(OCC(=O)N(Cc2ccccc2)c2ccccn2)cc1	.	-0.9
CCOc1cc(CNn2nnnc2N)cc(Cl)c1OCC(=O)NC(C)(C)C	-3.8	-1.4
CC(C)(C)c1nn(-c2ccccc2)c2[nH]c(=O)c(CNCc3ccc4c(c3)OCO4)cc12	-1.9	-2.5
Cc1nc(N2CCN(Cc3ccc4c(c3)OCO4)CC2)nc2c1C(=O)CC(c1ccco1)C2 (stereo not drawn)	.	2.4
CCC(Sc1nc2ccccc2o1)C(=O)Nc1nnc(C)s1 (stereo not drawn)	.	6.4*
CC(=O)Nc1ccc(NC2=Nc3ccccc3N3C2=Nc2c(c(C)nn2-c2ccccc2)C3c2ccccc2)cc1 (stereo not drawn)	-11.9	4.6
COc1ccc(NC(=O)CC2C(=O)N(c3ccc(Cl)cc3)C(=S)N2CCc2ccncc2)cc1 (stereo not drawn)	.	-4.5
Cc1ccccc1NC(=O)CCN1C(=O)CSC1=O	7.9	2.4
Cc1cccc(OCCNC(=O)c2cccc(Oc3ccc(C(F)(F)F)cc3[N+](=O)[O-])c2)c1	.	1.9
C=CCNc1oc(-c2ccc(OCC)cc2)nc1C#N	19.9	-2.2
CC1(c2ccc(OCC#N)cc2)C=C(c2ccc(OCC#N)cc2)n2nc(C(F)(F)F)nc2N1 (stereo not drawn)	.	-4.0
